Data taken from a collection of fitness landscapes (doi:10.1016/j.celrep.2020.107928).
Whole data set: some 81,000 sequences, median “one-hybrid fitness for binding NBS DNA” near -0.1, cut for the highest 2% near 0.36. The sample as a whole holds a higher share of the highest values than the screen did.

B1: Caulobacter ParB omega fusion; a variant is named by its letters at X, in order, B8GW30 (parent)
chain: MESVVVGEPGMSEGRRGLGRGLSALLGEVDAAPAQAPGEQLGGSREAPIEILQRNPDQPRRTFREEDLEDLSNSIREKGVLQPILVRPSPDTAGEYQIVAGERAWRAAQRAGLKTVPIMVRELDDLAVLEIGIIENVQRADLNVLEEALSYKVLMEKFERTQENIAQTIGKSXSHVANXMRLLXLPDEVQSYLVSGELTAXHARAIAAAADPVALAKQIIEGGLSVRETEALARKAPNLSAGKSKGGRPPRVKDTDTQALESDLSSVLGLDVSIDHRGSTGTLTITYATLEQLDDLCNRLTRGI

Variants of: B1
Assay: one-hybrid fitness for binding NBS DNA (the Noc-binding site; scaled: cognate 1, non-cognate 0); higher = stronger binding
Conditions: with NBS DNA site
Method in brief: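 The reporter was HIS3, with the binding site 19 bp from the promoter, in E. coli USO used for bacterial one-hybrid selection of Caulobacter ParB libraries with four specificity codons randomised. Growth was on M9 lacking histidine, with 0.1 mM IPTG and 5 mM 3-AT, for 48 hours at 37°C. Illumina sequencing covered plasmids before and after selection; three replicate libraries were pooled and variants with under 10 reads dropped. A fitness score is the log change in variant-to-wild-type read ratio, rescaled to the cognate and non-cognate references.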

Variant | one-hybrid fitness for binding NBS DNA
NYTS | ≤ 0.2
GQGC | ≤ 0.2
AMCS | ≤ 0.2
NVHT | ≤ 0.2
RMYT | 0.417
RMPT | ≤ 0.2
RMWT | 0.348
PILE | ≤ 0.2
WLPE | ≤ 0.2
CTVI | ≤ 0.2
RAMV | ≤ 0.2
RSCS | 0.343
RKCN | ≤ 0.2
RTCP | ≤ 0.2
RMCP | ≤ 0.2
RTCH | 0.234
RKCP | ≤ 0.2
RKCS | 0.525
RCCS | 0.46
RPCS | ≤ 0.2
RMCS | 0.383
RTCS | 0.467

Variant | one-hybrid fitness for binding NBS DNA
RMCD | ≤ 0.2
IART | ≤ 0.2
NTSG | ≤ 0.2
NVYS | ≤ 0.2
KVTC | ≤ 0.2
QPTP | ≤ 0.2
RWEY | ≤ 0.2
ARSD | ≤ 0.2
RCSW | ≤ 0.2
RTAN | ≤ 0.2
RTAR | 0.548
RTFS | 0.339
RTFN | ≤ 0.2
RTAH | ≤ 0.2
RTFR | 0.441
VCRV | ≤ 0.2
RISE | ≤ 0.2
TSIF | ≤ 0.2
HHVS | ≤ 0.2
SALW | ≤ 0.2
HAHM | ≤ 0.2
QQMS | 0.368

Variant | one-hybrid fitness for binding NBS DNA
QQMN | ≤ 0.2
QQMR | 0.584
QQMP | ≤ 0.2
QQMH | 0.222
QQMF | ≤ 0.2
QQMD | ≤ 0.2
QQMK | ≤ 0.2
QQMT | 0.499
TPTE | ≤ 0.2
MRFN | ≤ 0.2
SLPK | ≤ 0.2
RCHW | ≤ 0.2
TPGK | ≤ 0.2
QQFT | 0.435
QQAD | ≤ 0.2
DQFT | ≤ 0.2
QQAT | 0.482
QQAH | 0.284
DRLH | ≤ 0.2
NPTI | ≤ 0.2
WVVG | ≤ 0.2
ARKE | ≤ 0.2

Variant | one-hybrid fitness for binding NBS DNA
GRRW | ≤ 0.2
PTWL | ≤ 0.2
PTTT | ≤ 0.2
ARAA | ≤ 0.2
RHGE | ≤ 0.2
QELE | ≤ 0.2
DGQC | ≤ 0.2
KKKY | ≤ 0.2
RSWM | ≤ 0.2
QCNY | 0.297
QCLY | ≤ 0.2
QRLY | 0.447
QRRY | 0.718
QPCY | ≤ 0.2
QREY | 0.256
QSLY | ≤ 0.2
QSCY | ≤ 0.2
QRNY | 0.556
QRPY | ≤ 0.2
QRDY | 0.289
QRCY | 0.508
